Positions count from the first letter of the chain named.

Holding throughout (experiment): PBM; 200 nM protein, PBS
Conditions in all cases: dsDNA, one strand shown

The target in assay [1] is T1, SIX6 (Homo sapiens, UniProt O95475 114-200, L167I).
T1 sequence: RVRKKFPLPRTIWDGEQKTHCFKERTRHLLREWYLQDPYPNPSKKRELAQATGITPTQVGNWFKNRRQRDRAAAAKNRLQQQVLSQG

Assay [2] has as its target T2, SIX6 (Homo sapiens, UniProt O95475 114-200, L143V).
T2 sequence: T1 sequence with L30V, I54L

Assay [3] deals with T3, SIX6 (Homo sapiens, UniProt O95475 114-200, H141N).
T3 sequence: T1 sequence with H28N, I54L

Assay [4] addresses T4, SIX6 (Homo sapiens, UniProt O95475 114-200, T165P).
T4 sequence: T1 sequence with T52P, I54L

The target of assay [5] is T5, SIX6 (Homo sapiens, UniProt O95475 114-200, L167M).
T5 sequence: T1 sequence with I54M

For assay [6], the target named is T6, SIX6 (Homo sapiens, UniProt O95475 114-200, L143M).
T6 sequence: T1 sequence with L30M, I54L

The target in assay [7] is T7, SIX6 (Homo sapiens, UniProt O95475 114-200, L143I).
T7 sequence: T1 sequence with L30I, I54L

The target of assay [8] is T8, SIX6 (Homo sapiens, UniProt O95475 114-200, T165G).
T8 sequence: T1 sequence with T52G, I54L

Assay [9] addresses T9, SIX6 (Homo sapiens, UniProt O95475 114-200, T139Q).
T9 sequence: T1 sequence with T26Q, I54L

Assay [10] concerns the target T10, SIX6 (Homo sapiens, UniProt O95475 114-200, T165A).
T10 sequence: T1 sequence with T52A, I54L

Assay [11] has as its target T11, SIX6 (Homo sapiens, UniProt O95475 114-200, L167V).
T11 sequence: T1 sequence with I54V

Assay [12] has as its target T12, SIX6 (Homo sapiens, UniProt O95475 114-200).
T12 sequence: T1 sequence with I54L

The target in assay [13] is T13, SIX6 (Homo sapiens, UniProt O95475 114-200, T165I).
T13 sequence: T1 sequence with T52I, I54L

As to GATACATA, the binding signal with SIX6 [1] was 11.1 upbm affinity estimate (log intensity, higher = more binding, comparable within an allelic series); with SIX6 [2] it was 10.4 upbm affinity estimate (log intensity, higher = more binding, comparable within an allelic series); with SIX6 [3] it was 11 upbm affinity estimate (log intensity, higher = more binding, comparable within an allelic series); in the assay with SIX6 [4] it was 10 upbm affinity estimate (log intensity, higher = more binding, comparable within an allelic series); with SIX6 [5] it was 10.7 upbm affinity estimate (log intensity, higher = more binding, comparable within an allelic series); in the assay with SIX6 [6] it was 10.9 upbm affinity estimate (log intensity, higher = more binding, comparable within an allelic series). Also, the binding signal is 10.4 upbm affinity estimate (log intensity, higher = more binding, comparable within an allelic series) in the assay with SIX6 [7]; 11 upbm affinity estimate (log intensity, higher = more binding, comparable within an allelic series) with SIX6 [8]; 11.1 upbm affinity estimate (log intensity, higher = more binding, comparable within an allelic series) with SIX6 [9]; 11 upbm affinity estimate (log intensity, higher = more binding, comparable within an allelic series) in the assay with SIX6 [10]; 10.8 upbm affinity estimate (log intensity, higher = more binding, comparable within an allelic series) with SIX6 [11]; 10.9 upbm affinity estimate (log intensity, higher = more binding, comparable within an allelic series) with SIX6 [12]. In the assay with SIX6 [13], the binding signal is 10.8 upbm affinity estimate (log intensity, higher = more binding, comparable within an allelic series).

As to CTGTATCA, the binding signal with SIX6 [1] is 11.2 upbm affinity estimate (log intensity, higher = more binding, comparable within an allelic series); with SIX6 [2], 10.3 upbm affinity estimate (log intensity, higher = more binding, comparable within an allelic series); with SIX6 [3], 11.2 upbm affinity estimate (log intensity, higher = more binding, comparable within an allelic series); in the assay with SIX6 [4], 9.69 upbm affinity estimate (log intensity, higher = more binding, comparable within an allelic series); with SIX6 [5], 10.6 upbm affinity estimate (log intensity, higher = more binding, comparable within an allelic series); in the assay with SIX6 [6], 10.9 upbm affinity estimate (log intensity, higher = more binding, comparable within an allelic series). In addition, the binding signal with SIX6 [7] is 10.3 upbm affinity estimate (log intensity, higher = more binding, comparable within an allelic series); in the assay with SIX6 [8], 11.1 upbm affinity estimate (log intensity, higher = more binding, comparable within an allelic series); in the assay with SIX6 [9], 11.1 upbm affinity estimate (log intensity, higher = more binding, comparable within an allelic series); with SIX6 [10], 11.1 upbm affinity estimate (log intensity, higher = more binding, comparable within an allelic series); in the assay with SIX6 [11] it was 10.9 upbm affinity estimate (log intensity, higher = more binding, comparable within an allelic series); in the assay with SIX6 [12] it was 10.9 upbm affinity estimate (log intensity, higher = more binding, comparable within an allelic series). For the same sequence, the binding signal in the assay with SIX6 [13] is 10.9 upbm affinity estimate (log intensity, higher = more binding, comparable within an allelic series).

Turning to ATACCCAT, the binding signal was 10.6 upbm affinity estimate (log intensity, higher = more binding, comparable within an allelic series) in the assay with SIX6 [1]; 10.1 upbm affinity estimate (log intensity, higher = more binding, comparable within an allelic series) in the assay with SIX6 [2]; 10.6 upbm affinity estimate (log intensity, higher = more binding, comparable within an allelic series) with SIX6 [3]; 9.74 upbm affinity estimate (log intensity, higher = more binding, comparable within an allelic series) with SIX6 [4]; 10.4 upbm affinity estimate (log intensity, higher = more binding, comparable within an allelic series) in the assay with SIX6 [5]; 10.6 upbm affinity estimate (log intensity, higher = more binding, comparable within an allelic series) with SIX6 [6]. For the same sequence, the binding signal with SIX6 [7] is 10.1 upbm affinity estimate (log intensity, higher = more binding, comparable within an allelic series); with SIX6 [8], 10.7 upbm affinity estimate (log intensity, higher = more binding, comparable within an allelic series); with SIX6 [9], 10.8 upbm affinity estimate (log intensity, higher = more binding, comparable within an allelic series); with SIX6 [10], 10.5 upbm affinity estimate (log intensity, higher = more binding, comparable within an allelic series); with SIX6 [11], 10.4 upbm affinity estimate (log intensity, higher = more binding, comparable within an allelic series); with SIX6 [12], 10.6 upbm affinity estimate (log intensity, higher = more binding, comparable within an allelic series). The binding signal in the assay with SIX6 [13] was 10.4 upbm affinity estimate (log intensity, higher = more binding, comparable within an allelic series).

For the sequence GTATATCA, the binding signal with SIX6 [1] is 11.2 upbm affinity estimate (log intensity, higher = more binding, comparable within an allelic series); with SIX6 [2], 10.5 upbm affinity estimate (log intensity, higher = more binding, comparable within an allelic series); in the assay with SIX6 [3] it was 11.3 upbm affinity estimate (log intensity, higher = more binding, comparable within an allelic series); in the assay with SIX6 [4], 9.99 upbm affinity estimate (log intensity, higher = more binding, comparable within an allelic series); with SIX6 [5], 10.9 upbm affinity estimate (log intensity, higher = more binding, comparable within an allelic series); in the assay with SIX6 [6] it was 11.1 upbm affinity estimate (log intensity, higher = more binding, comparable within an allelic series). Further, the binding signal with SIX6 [7] is 10.5 upbm affinity estimate (log intensity, higher = more binding, comparable within an allelic series); with SIX6 [8], 11.2 upbm affinity estimate (log intensity, higher = more binding, comparable within an allelic series); with SIX6 [9], 11.2 upbm affinity estimate (log intensity, higher = more binding, comparable within an allelic series); with SIX6 [10] it was 11.2 upbm affinity estimate (log intensity, higher = more binding, comparable within an allelic series); with SIX6 [11], 11 upbm affinity estimate (log intensity, higher = more binding, comparable within an allelic series); with SIX6 [12], 11.1 upbm affinity estimate (log intensity, higher = more binding, comparable within an allelic series). Further, the binding signal with SIX6 [13] was 11.2 upbm affinity estimate (log intensity, higher = more binding, comparable within an allelic series).

For ATATCACA, the binding signal is 11.3 upbm affinity estimate (log intensity, higher = more binding, comparable within an allelic series) in the assay with SIX6 [1]; 10.3 upbm affinity estimate (log intensity, higher = more binding, comparable within an allelic series) with SIX6 [2]; 11.3 upbm affinity estimate (log intensity, higher = more binding, comparable within an allelic series) with SIX6 [3]; 9.9 upbm affinity estimate (log intensity, higher = more binding, comparable within an allelic series) with SIX6 [4]; 10.7 upbm affinity estimate (log intensity, higher = more binding, comparable within an allelic series) with SIX6 [5]; 11 upbm affinity estimate (log intensity, higher = more binding, comparable within an allelic series) in the assay with SIX6 [6]. For the same sequence, the binding signal with SIX6 [7] is 10.4 upbm affinity estimate (log intensity, higher = more binding, comparable within an allelic series); with SIX6 [8] it was 11.3 upbm affinity estimate (log intensity, higher = more binding, comparable within an allelic series); with SIX6 [9], 11.1 upbm affinity estimate (log intensity, higher = more binding, comparable within an allelic series); in the assay with SIX6 [10], 11.2 upbm affinity estimate (log intensity, higher = more binding, comparable within an allelic series); with SIX6 [11] it was 11.1 upbm affinity estimate (log intensity, higher = more binding, comparable within an allelic series); with SIX6 [12], 11 upbm affinity estimate (log intensity, higher = more binding, comparable within an allelic series). The binding signal with SIX6 [13] is 11 upbm affinity estimate (log intensity, higher = more binding, comparable within an allelic series).

(Values after paper PMC11006913.)
